From PubChem
BoNT F protease – blocks Botulinum neurotoxin F light chain protease. 0.22% of 360,000 active. Multiplex microsphere protease cleavage assay, flow cytometry. inhibition, % at 10 µM; in the data active = inhibition above about 35%, passing the limit was not always enough; inconclusive = no clear call, values can overlap the other calls; also: plate controls were buffer without enzyme for full effect and enzyme alone for no effect
DUSP3 inh – blocks human VHR1 dual specificity phosphatase; recombinant VHR phosphatase, pNPP absorbance; inhibition, % at 13.3 µM; P51452; 0.52% of 290,000 active; in the data active = inhibition above about 50%
Target sequence (P51452 whole entry, looked up): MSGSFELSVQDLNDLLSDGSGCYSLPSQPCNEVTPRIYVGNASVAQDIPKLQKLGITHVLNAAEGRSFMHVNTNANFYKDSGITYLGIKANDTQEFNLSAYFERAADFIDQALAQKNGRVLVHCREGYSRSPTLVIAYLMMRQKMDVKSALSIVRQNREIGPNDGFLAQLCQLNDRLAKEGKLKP
Autofluor counter – compound fluorescence in toxin protease inhibitor counterscreen; compound autofluorescence counterscreen, microsphere flow cytometry; stronger effect = higher value; fluorescence intensity (no concentration beside the values); 3.1% of 360,000 active; in the data active = fluorescence intensity above about 16000; inconclusive = no clear call, values can overlap the other calls
MazEF act – increases E. coli MazEF RNase cleavage of RNA; activation, % at 20 µM; 0.32% of 350,000 active; FAM/BHQ RNA-DNA oligo cleavage fluorescence, 5 h; P0AE70; in the data active = activation above about 50%
Target sequence (P0AE70 whole entry, looked up): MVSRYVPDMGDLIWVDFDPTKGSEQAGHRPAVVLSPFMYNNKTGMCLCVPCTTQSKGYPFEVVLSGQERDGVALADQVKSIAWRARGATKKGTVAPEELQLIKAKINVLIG
BoNT-A LC inh2 – inhibitors of Botulinum neurotoxin A light chain protease. multiplex microsphere protease substrate cleavage, flow cytometry. inhibition, % at 10 µM. 0.17% of 360,000 active. AID 588499; also: plate controls were buffer without enzyme for full effect and enzyme alone for no effect
Anthrax LF prot – inhibitors of Bacillus anthracis lethal factor protease; P15917; multiplex microsphere protease cleavage assay, LF; inhibition, % at 10 µM; 0.12% of 360,000 active; also: plate controls were buffer without enzyme for full effect and enzyme alone for no effect
* marks the source's active call; other numbers are inactive results. Sampled rows, rich in hits. Any-hit rate of the full collection: about 4.1%. Rule as the data show it, unless noted: active = inhibition above about 30%; inconclusive = no clear call, values can overlap the other calls; inactive = below that.

COc1ccc(C(=O)Nn2c(SCC(=O)NC3CCCC3)nc3ccccc3c2=O)cc1 was read as BoNT F protease 4.9, DUSP3 inh -4.4, Autofluor counter 21985*, MazEF act 1.8, BoNT-A LC inh2 1.2 and Anthrax LF prot 0.8.
For Cn1c(=O)c2c(nc(Br)n2Cc2ccc3ccccc3c2)n(C)c1=O the results were BoNT F protease 5.0, DUSP3 inh 29.5, Autofluor counter 20690*, MazEF act 9.2, BoNT-A LC inh2 inconclusive and Anthrax LF prot -2.2.
Cc1cccc(OCC(=O)NNc2c3ccccc3nc3ccccc23)c1 was read as BoNT F protease 0.5, DUSP3 inh 17.8, Autofluor counter 21560*, MazEF act -2.7, BoNT-A LC inh2 1.9 and Anthrax LF prot -3.1.
For COC(=O)C1=C(C)Nc2sc(C(N)=O)c(N)c2C1c1ccncc1 (stereo not drawn) the results were BoNT F protease -4.1, DUSP3 inh -17.2, Autofluor counter 1985, MazEF act 1.1, BoNT-A LC inh2 0.1 and Anthrax LF prot -1.8.
COc1ccc(CCN2CC(C(=O)OCC(=O)NC(C)c3cccc(Cl)c3)CC2=O)cc1OC (stereo not drawn) was read as BoNT F protease -33.8, Autofluor counter 9463, MazEF act 5.6, BoNT-A LC inh2 -10.9 and Anthrax LF prot -4.9.
`CN(C)c1ccc(Cl)c(NC(N)=S)c1` gave BoNT F protease -10.1, Autofluor counter 4332, MazEF act 3.5, BoNT-A LC inh2 -1.1 and Anthrax LF prot -1.4.
`Cc1ccc(OCC(=O)N2CCN(c3nnc(-c4ccc(C)cc4)c4ccccc34)CC2)cc1` gave BoNT F protease 3.3, DUSP3 inh 24.4, Autofluor counter 22360*, MazEF act 0.6, BoNT-A LC inh2 2.0 and Anthrax LF prot -1.9.
Screening O=S(=O)(c1ccc(-c2nnc(SCc3ccccc3)o2)cc1)N1CCCC1 returned BoNT F protease 3.0, DUSP3 inh 21.7, Autofluor counter 19388*, MazEF act -43.5, BoNT-A LC inh2 inconclusive and Anthrax LF prot 1.7.
For CC(=O)N1CCN(c2ccc(S(=O)(=O)N3CCCCC3)cn2)CC1 the results were BoNT F protease -6.7, DUSP3 inh 24.7, Autofluor counter 18018*, MazEF act 2.2, BoNT-A LC inh2 -3.6 and Anthrax LF prot 2.0.
For CC(=O)Nc1ccc(S(=O)(=O)N2CCN(CC(O)COc3ccc4ccccc4c3)CC2)cc1 (stereo not drawn) the results were BoNT F protease 1.7, DUSP3 inh 12.9, Autofluor counter 23688*, MazEF act 1.8, BoNT-A LC inh2 inconclusive and Anthrax LF prot -0.7.
CCOC(=O)Cn1nnc(-c2ccccc2)n1 was read as BoNT F protease inconclusive, DUSP3 inh 4.4, Autofluor counter 3803, MazEF act -6.0, BoNT-A LC inh2 0.6 and Anthrax LF prot 1.1.
For NC(=O)c1c(NC(=O)c2ccccc2)sc2c1CCN(Cc1ccccc1)C2 the results were BoNT F protease -9.0, DUSP3 inh 5.5, Autofluor counter 5985, MazEF act 116.4*, BoNT-A LC inh2 -0.5 and Anthrax LF prot -8.9.
`CC(=O)c1ccccc1N(C(=O)c1ccco1)C(C(=O)NC1CCCC1)c1ccc(C)cc1` (stereo not drawn) gave BoNT F protease -9.0, DUSP3 inh 51.1*, Autofluor counter 3547, MazEF act 4.2, BoNT-A LC inh2 0.4 and Anthrax LF prot 8.0.
For COC(=O)Cc1ccc(NC(=S)N2CCN(c3cccc(O)c3)CC2)cc1 the results were BoNT F protease -6.1, DUSP3 inh 55.4*, Autofluor counter 2547, MazEF act -4.7, BoNT-A LC inh2 -0.2 and Anthrax LF prot -1.6.
`COc1ccccc1CCNC(=O)CCNS(=O)(=O)c1ccc(NC(C)=O)cc1` gave BoNT F protease -12.3, Autofluor counter 6410, MazEF act 0.0, BoNT-A LC inh2 -3.5 and Anthrax LF prot 1.7.
`COc1ccc(CNCCc2ccccc2)cc1OCC(N)=O` gave BoNT F protease 3.2, DUSP3 inh 11.7, Autofluor counter 20991*, MazEF act 2.9, BoNT-A LC inh2 3.6 and Anthrax LF prot 0.5.
CCC1CCc2c(sc(N)c2C(N)=O)C1 (stereo not drawn) was read as BoNT F protease -2.4, Autofluor counter 9918, MazEF act 1.7, BoNT-A LC inh2 0.3 and Anthrax LF prot 2.6.
Screening O=C(Nc1cccnc1)c1noc2c1CCCC2 returned BoNT F protease -13.8, DUSP3 inh -11.1, Autofluor counter 26961*, MazEF act 5.2, BoNT-A LC inh2 -11.2 and Anthrax LF prot -5.6.
`COc1ccccc1NC(=O)C1=C(C)Nc2ncnn2C1c1ccccc1C` (stereo not drawn) gave DUSP3 inh 3.3 and MazEF act -8.0.
CCOc1ccc(N2CC(C(=O)Nc3ccc(S(=O)(=O)N4CCOCC4)cc3)CC2=O)cc1 (stereo not drawn) was read as BoNT F protease -0.6, DUSP3 inh 7.0, Autofluor counter 23130*, MazEF act 8.3, BoNT-A LC inh2 inconclusive and Anthrax LF prot 0.8.
CCOc1ncccc1C(=O)OCC(=O)Nc1cc(S(=O)(=O)N2CCOCC2)ccc1C was read as BoNT F protease -1.1, DUSP3 inh -3.9, Autofluor counter 2006, MazEF act -0.4, BoNT-A LC inh2 0.1 and Anthrax LF prot -2.4.
`CC(=O)Nc1ccc(/C=C(\C#N)C(N)=O)cc1` gave BoNT F protease 35.0*, DUSP3 inh 6.2, Autofluor counter 3652, MazEF act 6.8, BoNT-A LC inh2 1.7 and Anthrax LF prot inconclusive.
For COC(CNC(=O)c1ccc(Cn2c(=S)[nH]c3cc4c(cc3c2=O)OCO4)cc1)OC the results were BoNT F protease -14.1, DUSP3 inh -1.1, Autofluor counter 6183, MazEF act -1.0, BoNT-A LC inh2 -2.1 and Anthrax LF prot -2.6.
`Cc1nc(NC(=O)c2ccc(Br)s2)sc1C(=O)N(C)C` gave BoNT F protease -1.7, DUSP3 inh 6.2, Autofluor counter 16535*, MazEF act 0.4, BoNT-A LC inh2 inconclusive and Anthrax LF prot 1.4.
`CC(=O)NC(Cc1ccccc1)C(=O)N1CCN(C(=O)c2cccs2)CC1` (stereo not drawn) gave BoNT F protease -0.1, DUSP3 inh 7.1, Autofluor counter 16669*, MazEF act 3.6, BoNT-A LC inh2 -0.5 and Anthrax LF prot -2.6.
For Cn1c(SCC(=O)N2CCN(c3ccccc3)CC2)nnc1-c1ccco1 the results were BoNT F protease -0.3, DUSP3 inh 32.1, Autofluor counter 20444*, MazEF act 7.9, BoNT-A LC inh2 0.3 and Anthrax LF prot -2.3.
COC(=O)Nc1ccc(S(=O)(=O)N2CCN(C)CC2)cc1 was read as BoNT F protease 7.4, DUSP3 inh 18.8, Autofluor counter 3352, MazEF act 7.7, BoNT-A LC inh2 -1.0 and Anthrax LF prot -3.1.
Screening CCN(CC)c1ncnc2c1ncn2[C@H]1CN(Cc2cc(OC)c(OC)c(OC)c2)C[C@@H](CO)O1 returned BoNT F protease 2.9, Autofluor counter 3040, BoNT-A LC inh2 -0.4 and Anthrax LF prot -0.9.
COc1ccc(Nc2ccc3c(c2)=NC2(CCCCC2)[N+]=3[O-])cc1 was read as BoNT F protease -12.3, DUSP3 inh 16.5, Autofluor counter 7525, MazEF act 2.9, BoNT-A LC inh2 0.3 and Anthrax LF prot -9.6.
